Data from PMC7862700, “An all-to-all approach to the identification of sequence-specific readers for epigenetic DNA modifications on cytosine”.

Assays:
Test in all cases: DAPPL (digital affinity profiling via proximity ligation, sequencing); 10 mM Tris-HCl pH 7.5, 50 mM NaCl, 1 mM DTT, 4% glycerol, room temperature, 30 min; GST-TFs on glutathione beads, 16-mer random dsDNA library, 0.1% formaldehyde crosslink after washing; high values mean tight binding
FEV = target: T1, FEV (Homo sapiens, UniProt Q99581 1-238); details: protein: recombinant; tags: N-terminal GST; dsDNA, one strand shown
T1 sequence: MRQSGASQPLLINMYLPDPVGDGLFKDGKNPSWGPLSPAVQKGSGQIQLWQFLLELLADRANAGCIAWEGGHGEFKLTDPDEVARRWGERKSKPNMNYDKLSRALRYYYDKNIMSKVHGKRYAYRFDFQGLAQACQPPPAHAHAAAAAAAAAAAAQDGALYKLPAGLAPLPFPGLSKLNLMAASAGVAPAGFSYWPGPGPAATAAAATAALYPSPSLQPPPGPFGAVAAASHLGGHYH
Procedure, shortened: (§1)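 Binding signal is each hexamer's read frequency for a factor divided by its frequency in the tag-only sample. The factors were GST-fused human transcription factors from yeast, captured on glutathione beads, DNA-barcoded and pooled with that sample. Pools were incubated with 200 nmole of a random double-stranded 16-mer DNA library in Tris/NaCl/DTT/glycerol buffer at room temperature for 30 min, then washed, crosslinked with 0.1% formaldehyde, proximity-ligated with BsaI/T4 ligase (1 h, 37 °C), PCR-amplified and sequenced on an Illumina NextSeq500.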

ETV5 = ETV5 (Homo sapiens, UniProt P41161 1-510); details: protein: recombinant; tags: N-terminal GST; dsDNA, one strand shown
Procedure, shortened: as §1

HSF1 = HSF1 (Homo sapiens, UniProt Q00613 1-529); details: protein: recombinant; tags: N-terminal GST; chain copies: 3; dsDNA, one strand shown
Procedure, shortened: as §1

ELF4 = ELF4 (Homo sapiens, UniProt Q99607 1-663); details: protein: recombinant; tags: N-terminal GST; dsDNA, one strand shown
Procedure, shortened: as §1

ELK4 = target: T2, ELK4 (Homo sapiens, UniProt P28324-2 1-405); details: protein: recombinant; tags: N-terminal GST; dsDNA, one strand shown
T2 sequence: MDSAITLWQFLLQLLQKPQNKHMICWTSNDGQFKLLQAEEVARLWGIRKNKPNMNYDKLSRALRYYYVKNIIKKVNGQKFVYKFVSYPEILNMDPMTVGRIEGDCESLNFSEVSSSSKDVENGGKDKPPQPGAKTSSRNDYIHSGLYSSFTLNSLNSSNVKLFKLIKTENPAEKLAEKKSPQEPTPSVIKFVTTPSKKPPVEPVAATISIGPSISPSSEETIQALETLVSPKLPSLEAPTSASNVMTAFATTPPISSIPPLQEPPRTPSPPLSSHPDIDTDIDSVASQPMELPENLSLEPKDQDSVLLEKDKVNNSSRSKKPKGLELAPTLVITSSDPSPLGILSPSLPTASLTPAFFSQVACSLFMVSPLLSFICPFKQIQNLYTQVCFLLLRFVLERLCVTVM
Procedure, shortened: as §1

ETV2 = target: T3, ETV2 (Homo sapiens, UniProt O00321 1-342); details: protein: recombinant; tags: N-terminal GST; dsDNA, one strand shown
T3 sequence: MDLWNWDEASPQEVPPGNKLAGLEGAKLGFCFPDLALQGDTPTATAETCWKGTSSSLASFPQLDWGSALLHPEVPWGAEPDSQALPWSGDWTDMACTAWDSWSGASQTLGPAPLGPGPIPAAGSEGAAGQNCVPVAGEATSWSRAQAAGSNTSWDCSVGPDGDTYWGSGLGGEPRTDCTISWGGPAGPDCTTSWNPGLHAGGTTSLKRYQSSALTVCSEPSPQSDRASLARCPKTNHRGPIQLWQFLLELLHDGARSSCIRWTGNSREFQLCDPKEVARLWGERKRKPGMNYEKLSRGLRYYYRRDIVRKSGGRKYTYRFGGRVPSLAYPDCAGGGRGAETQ
Procedure, shortened: as §1

ELF3 = target: T4, ELF3 (Homo sapiens, UniProt P78545 1-371); details: protein: recombinant; tags: N-terminal GST; dsDNA, one strand shown
T4 sequence: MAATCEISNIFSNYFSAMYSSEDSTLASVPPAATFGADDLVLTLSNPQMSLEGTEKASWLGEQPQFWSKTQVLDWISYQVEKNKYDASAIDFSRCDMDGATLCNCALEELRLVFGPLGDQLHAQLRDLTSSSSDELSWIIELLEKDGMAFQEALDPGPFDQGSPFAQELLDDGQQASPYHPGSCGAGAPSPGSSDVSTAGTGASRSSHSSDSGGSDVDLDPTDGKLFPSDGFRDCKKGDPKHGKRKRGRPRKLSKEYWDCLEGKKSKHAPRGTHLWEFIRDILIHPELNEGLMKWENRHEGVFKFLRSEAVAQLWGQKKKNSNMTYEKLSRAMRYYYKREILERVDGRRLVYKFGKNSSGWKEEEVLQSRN
Procedure, shortened: as §1

CRX = CRX (Homo sapiens, UniProt O43186 1-299); details: protein: recombinant; tags: N-terminal GST; dsDNA, one strand shown
Procedure, shortened: as §1

ETV1 = ETV1 (Homo sapiens, UniProt P50549 1-477); details: protein: recombinant; tags: N-terminal GST; dsDNA, one strand shown
Procedure, shortened: as §1

ERF = target: T5, ERF (Homo sapiens, UniProt P50548 1-548); details: protein: recombinant; tags: N-terminal GST; dsDNA, one strand shown
T5 sequence: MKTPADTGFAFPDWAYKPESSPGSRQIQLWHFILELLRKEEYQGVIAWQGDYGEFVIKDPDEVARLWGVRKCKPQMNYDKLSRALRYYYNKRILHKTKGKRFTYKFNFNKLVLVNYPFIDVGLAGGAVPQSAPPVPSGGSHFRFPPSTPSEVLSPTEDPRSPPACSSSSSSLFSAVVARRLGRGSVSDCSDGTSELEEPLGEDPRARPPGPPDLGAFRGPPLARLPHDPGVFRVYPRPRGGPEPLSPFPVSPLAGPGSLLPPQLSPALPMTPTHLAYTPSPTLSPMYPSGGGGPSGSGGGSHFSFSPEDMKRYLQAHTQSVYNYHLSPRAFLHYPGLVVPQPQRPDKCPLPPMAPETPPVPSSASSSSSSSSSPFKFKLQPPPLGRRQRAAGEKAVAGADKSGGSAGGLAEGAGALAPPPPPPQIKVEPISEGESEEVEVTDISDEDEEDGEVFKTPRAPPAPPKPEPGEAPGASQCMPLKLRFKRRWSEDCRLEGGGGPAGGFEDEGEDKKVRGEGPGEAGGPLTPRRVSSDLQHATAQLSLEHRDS
Procedure, shortened: as §1

ETV3L = target: T6, ETV3L (Homo sapiens, UniProt Q6ZN32 1-361); details: protein: recombinant; tags: N-terminal GST; dsDNA, one strand shown
T6 sequence: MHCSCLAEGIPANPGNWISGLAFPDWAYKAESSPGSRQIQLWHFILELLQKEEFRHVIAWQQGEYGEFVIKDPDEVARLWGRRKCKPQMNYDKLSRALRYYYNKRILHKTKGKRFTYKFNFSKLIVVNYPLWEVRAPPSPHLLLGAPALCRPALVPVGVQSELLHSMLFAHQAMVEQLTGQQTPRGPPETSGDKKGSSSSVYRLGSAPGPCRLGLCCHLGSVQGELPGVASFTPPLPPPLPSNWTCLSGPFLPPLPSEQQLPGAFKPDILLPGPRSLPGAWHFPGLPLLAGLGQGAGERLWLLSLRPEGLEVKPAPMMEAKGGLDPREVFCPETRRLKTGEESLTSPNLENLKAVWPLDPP
Procedure, shortened: as §1

ETS2 = target: T7, ETS2 (Homo sapiens, UniProt P15036 1-469); details: protein: recombinant; tags: N-terminal GST; dsDNA, one strand shown
T7 sequence: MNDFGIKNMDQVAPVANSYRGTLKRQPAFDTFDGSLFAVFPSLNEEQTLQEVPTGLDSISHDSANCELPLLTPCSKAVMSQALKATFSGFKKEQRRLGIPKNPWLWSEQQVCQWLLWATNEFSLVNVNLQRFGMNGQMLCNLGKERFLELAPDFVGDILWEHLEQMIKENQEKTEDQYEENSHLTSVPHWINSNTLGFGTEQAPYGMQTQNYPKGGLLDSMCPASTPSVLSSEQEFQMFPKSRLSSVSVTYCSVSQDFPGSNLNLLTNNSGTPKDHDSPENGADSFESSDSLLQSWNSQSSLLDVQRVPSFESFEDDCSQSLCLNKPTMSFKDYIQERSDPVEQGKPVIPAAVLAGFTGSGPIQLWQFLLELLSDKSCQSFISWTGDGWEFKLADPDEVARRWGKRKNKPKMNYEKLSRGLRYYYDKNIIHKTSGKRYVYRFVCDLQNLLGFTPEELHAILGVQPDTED
Procedure, shortened: as §1

SPDEF = target: T8, SPDEF (Homo sapiens, UniProt O95238 1-335); details: protein: recombinant; tags: N-terminal GST; dsDNA, one strand shown
T8 sequence: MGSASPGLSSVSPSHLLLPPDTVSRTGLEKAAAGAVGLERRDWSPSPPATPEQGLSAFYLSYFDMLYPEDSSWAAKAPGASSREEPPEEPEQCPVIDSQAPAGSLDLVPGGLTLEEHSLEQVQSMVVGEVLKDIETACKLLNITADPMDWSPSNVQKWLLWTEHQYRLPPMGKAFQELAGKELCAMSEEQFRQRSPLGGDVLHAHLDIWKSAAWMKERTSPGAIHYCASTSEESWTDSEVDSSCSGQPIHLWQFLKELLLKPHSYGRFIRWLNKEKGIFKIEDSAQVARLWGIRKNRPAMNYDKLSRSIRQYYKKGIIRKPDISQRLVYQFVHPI
Procedure, shortened: as §1

ETV7 = target: T9, ETV7 (Homo sapiens, UniProt Q9Y603 1-341); details: protein: recombinant; tags: N-terminal GST; dsDNA, one strand shown
T9 sequence: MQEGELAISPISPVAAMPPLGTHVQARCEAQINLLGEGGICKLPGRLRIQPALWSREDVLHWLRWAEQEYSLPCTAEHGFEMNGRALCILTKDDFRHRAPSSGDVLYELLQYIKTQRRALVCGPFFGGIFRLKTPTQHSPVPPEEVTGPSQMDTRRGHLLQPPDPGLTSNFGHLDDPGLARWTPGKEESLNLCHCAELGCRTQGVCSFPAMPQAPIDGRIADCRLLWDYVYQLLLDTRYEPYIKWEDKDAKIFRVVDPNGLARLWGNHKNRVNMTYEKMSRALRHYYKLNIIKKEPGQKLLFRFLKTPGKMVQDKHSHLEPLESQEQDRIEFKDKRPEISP
Procedure, shortened: as §1

ELF5 = target: T10, ELF5 (Homo sapiens, UniProt Q9UKW6-2 1-255); details: protein: recombinant; tags: N-terminal GST; dsDNA, one strand shown
T10 sequence: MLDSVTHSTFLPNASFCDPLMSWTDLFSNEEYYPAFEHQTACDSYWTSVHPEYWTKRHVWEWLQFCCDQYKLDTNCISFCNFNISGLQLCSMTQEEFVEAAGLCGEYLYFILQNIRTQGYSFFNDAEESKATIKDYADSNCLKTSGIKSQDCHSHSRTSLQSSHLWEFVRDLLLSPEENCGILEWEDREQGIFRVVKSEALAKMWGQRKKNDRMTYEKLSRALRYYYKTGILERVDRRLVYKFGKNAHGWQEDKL
Procedure, shortened: as §1

ETV3 = target: T11, ETV3 (Homo sapiens, UniProt P41162-2 1-143); details: protein: recombinant; tags: N-terminal GST; dsDNA, one strand shown
T11 sequence: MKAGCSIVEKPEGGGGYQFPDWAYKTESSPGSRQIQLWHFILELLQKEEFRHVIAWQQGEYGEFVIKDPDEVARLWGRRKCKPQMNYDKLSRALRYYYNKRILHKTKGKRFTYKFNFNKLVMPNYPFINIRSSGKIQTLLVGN
Procedure, shortened: as §1

ETV6 = ETV6 (Homo sapiens, UniProt P41212 1-452); details: protein: recombinant; tags: N-terminal GST; dsDNA, one strand shown
Procedure, shortened: as §1

Chain of ETV5 (P41161 whole entry): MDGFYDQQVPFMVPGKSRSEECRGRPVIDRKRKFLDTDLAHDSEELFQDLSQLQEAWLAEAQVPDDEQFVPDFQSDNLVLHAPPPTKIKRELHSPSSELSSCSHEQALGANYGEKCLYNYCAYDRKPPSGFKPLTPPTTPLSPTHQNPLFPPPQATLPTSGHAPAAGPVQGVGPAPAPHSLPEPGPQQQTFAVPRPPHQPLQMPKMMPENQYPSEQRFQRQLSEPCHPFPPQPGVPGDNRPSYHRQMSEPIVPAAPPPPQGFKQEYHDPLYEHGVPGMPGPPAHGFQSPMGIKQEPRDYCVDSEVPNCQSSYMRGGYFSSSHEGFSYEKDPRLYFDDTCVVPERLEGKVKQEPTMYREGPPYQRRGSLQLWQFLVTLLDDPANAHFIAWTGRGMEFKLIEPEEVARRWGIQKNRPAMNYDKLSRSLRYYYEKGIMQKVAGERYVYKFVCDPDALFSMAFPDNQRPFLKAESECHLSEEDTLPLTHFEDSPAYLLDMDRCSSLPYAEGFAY
Chain of CRX (O43186 whole entry): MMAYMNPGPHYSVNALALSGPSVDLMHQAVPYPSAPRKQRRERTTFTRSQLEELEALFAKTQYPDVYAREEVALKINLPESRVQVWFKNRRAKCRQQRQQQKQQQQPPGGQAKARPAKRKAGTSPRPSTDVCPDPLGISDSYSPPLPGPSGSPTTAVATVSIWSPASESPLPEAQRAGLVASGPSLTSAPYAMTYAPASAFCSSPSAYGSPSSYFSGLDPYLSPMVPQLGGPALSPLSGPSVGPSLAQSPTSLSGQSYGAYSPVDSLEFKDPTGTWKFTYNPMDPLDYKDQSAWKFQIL
Chain of ETV6 (P41212 whole entry): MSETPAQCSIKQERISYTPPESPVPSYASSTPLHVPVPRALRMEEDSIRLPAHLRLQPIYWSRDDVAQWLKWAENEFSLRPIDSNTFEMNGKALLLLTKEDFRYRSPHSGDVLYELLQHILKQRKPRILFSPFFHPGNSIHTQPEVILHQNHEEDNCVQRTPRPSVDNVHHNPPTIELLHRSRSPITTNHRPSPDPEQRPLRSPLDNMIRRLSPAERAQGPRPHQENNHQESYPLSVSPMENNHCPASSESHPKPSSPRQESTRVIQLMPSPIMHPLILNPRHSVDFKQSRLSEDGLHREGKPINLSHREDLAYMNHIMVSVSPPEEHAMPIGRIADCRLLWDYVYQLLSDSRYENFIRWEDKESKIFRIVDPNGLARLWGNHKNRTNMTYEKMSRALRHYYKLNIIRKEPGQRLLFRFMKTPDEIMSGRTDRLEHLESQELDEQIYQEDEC
Chain of ETV1 (P50549 whole entry): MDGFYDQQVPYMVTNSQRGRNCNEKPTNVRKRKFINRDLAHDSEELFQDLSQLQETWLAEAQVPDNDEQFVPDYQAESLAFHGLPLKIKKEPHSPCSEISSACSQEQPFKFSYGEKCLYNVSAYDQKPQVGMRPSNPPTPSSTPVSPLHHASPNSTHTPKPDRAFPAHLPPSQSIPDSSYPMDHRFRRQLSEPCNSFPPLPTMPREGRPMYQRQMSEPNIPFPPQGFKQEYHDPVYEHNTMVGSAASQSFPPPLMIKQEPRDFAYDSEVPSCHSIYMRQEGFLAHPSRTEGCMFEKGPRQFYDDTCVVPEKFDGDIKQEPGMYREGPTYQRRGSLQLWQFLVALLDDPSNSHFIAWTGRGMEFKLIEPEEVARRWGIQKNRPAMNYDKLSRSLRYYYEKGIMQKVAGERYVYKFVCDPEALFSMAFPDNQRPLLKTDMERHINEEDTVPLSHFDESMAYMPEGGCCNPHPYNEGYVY
Chain of ELF4 (Q99607 whole entry): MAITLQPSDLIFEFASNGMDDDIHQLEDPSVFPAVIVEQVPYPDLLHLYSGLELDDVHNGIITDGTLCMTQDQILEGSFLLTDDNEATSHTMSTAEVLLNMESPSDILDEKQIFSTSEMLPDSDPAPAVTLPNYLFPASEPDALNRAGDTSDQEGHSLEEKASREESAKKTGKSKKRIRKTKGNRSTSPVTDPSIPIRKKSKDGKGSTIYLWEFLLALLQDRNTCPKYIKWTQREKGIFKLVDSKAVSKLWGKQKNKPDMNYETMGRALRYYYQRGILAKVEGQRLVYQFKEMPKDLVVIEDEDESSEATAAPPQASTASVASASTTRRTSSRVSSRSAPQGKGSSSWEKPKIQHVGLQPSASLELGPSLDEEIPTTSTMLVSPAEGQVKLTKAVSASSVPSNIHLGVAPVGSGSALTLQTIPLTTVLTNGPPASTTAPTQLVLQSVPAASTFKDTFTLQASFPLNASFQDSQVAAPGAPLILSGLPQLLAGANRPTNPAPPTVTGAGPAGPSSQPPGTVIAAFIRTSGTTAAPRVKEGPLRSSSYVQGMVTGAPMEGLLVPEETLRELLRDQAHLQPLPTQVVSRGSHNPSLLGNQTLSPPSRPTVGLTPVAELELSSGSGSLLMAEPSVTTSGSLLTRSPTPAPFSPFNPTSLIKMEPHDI
Chain of HSF1 (Q00613 whole entry): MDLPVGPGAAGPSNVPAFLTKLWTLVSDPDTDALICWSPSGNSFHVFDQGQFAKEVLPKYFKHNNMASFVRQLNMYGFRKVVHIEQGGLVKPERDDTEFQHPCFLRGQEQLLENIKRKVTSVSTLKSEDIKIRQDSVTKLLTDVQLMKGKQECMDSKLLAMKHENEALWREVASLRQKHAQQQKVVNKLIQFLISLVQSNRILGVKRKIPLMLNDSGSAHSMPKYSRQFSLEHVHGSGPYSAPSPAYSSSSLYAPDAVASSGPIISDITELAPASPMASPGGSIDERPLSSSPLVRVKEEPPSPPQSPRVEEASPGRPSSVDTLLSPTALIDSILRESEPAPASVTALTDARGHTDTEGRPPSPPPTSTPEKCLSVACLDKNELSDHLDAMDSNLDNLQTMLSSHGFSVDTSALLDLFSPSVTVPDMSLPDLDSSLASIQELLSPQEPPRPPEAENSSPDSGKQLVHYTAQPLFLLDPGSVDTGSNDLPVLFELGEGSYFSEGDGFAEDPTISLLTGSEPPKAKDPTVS

Sequence	binding signal (FEV)	binding signal (ETV5)	binding signal (HSF1)	binding signal (ELF4)	binding signal (ELK4)	binding signal (ETV2)	binding signal (ELF3)	binding signal (CRX)	binding signal (ETV1)	binding signal (ERF)	binding signal (ETV3L)	binding signal (ETS2)	binding signal (SPDEF)	binding signal (ETV7)	binding signal (ELF5)	binding signal (ETV3)	binding signal (ETV6)
AACCAT	1.15 fold enrichment (6-mer frequency, TF over GST control)	1.15 fold enrichment (6-mer frequency, TF over GST control)	1.15 fold enrichment (6-mer frequency, TF over GST control)	1.15 fold enrichment (6-mer frequency, TF over GST control)	1.21 fold enrichment (6-mer frequency, TF over GST control)	1.2 fold enrichment (6-mer frequency, TF over GST control)	1.1 fold enrichment (6-mer frequency, TF over GST control)	1.05 fold enrichment (6-mer frequency, TF over GST control)	1.06 fold enrichment (6-mer frequency, TF over GST control)	1.07 fold enrichment (6-mer frequency, TF over GST control)	1.16 fold enrichment (6-mer frequency, TF over GST control)	1.12 fold enrichment (6-mer frequency, TF over GST control)	1.11 fold enrichment (6-mer frequency, TF over GST control)	1.15 fold enrichment (6-mer frequency, TF over GST control)	1.08 fold enrichment (6-mer frequency, TF over GST control)	1.16 fold enrichment (6-mer frequency, TF over GST control)	1.13 fold enrichment (6-mer frequency, TF over GST control)
AAGGTA	1.02 fold enrichment (6-mer frequency, TF over GST control)	1.11 fold enrichment (6-mer frequency, TF over GST control)	1.11 fold enrichment (6-mer frequency, TF over GST control)	1.1 fold enrichment (6-mer frequency, TF over GST control)	1.14 fold enrichment (6-mer frequency, TF over GST control)	1.07 fold enrichment (6-mer frequency, TF over GST control)	1.16 fold enrichment (6-mer frequency, TF over GST control)	1.05 fold enrichment (6-mer frequency, TF over GST control)	1.11 fold enrichment (6-mer frequency, TF over GST control)	1.05 fold enrichment (6-mer frequency, TF over GST control)	1.14 fold enrichment (6-mer frequency, TF over GST control)	1.11 fold enrichment (6-mer frequency, TF over GST control)	1.16 fold enrichment (6-mer frequency, TF over GST control)	1.18 fold enrichment (6-mer frequency, TF over GST control)	1.06 fold enrichment (6-mer frequency, TF over GST control)	1.09 fold enrichment (6-mer frequency, TF over GST control)	1.19 fold enrichment (6-mer frequency, TF over GST control)
